Some of the results follow. No count for the full screen is at hand.
Target: furin, P09958
Test: furin cleavage Z-score vs untreated control; higher = more cleavage, active = 3.5 or more, inactive = 1 or less, 8 variable residues between constant flanks
How it was run: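 Purified furin cleaved 8-mer peptides that were fused to a cDNA oligonucleotide and held on magnetic beads by their N-terminus. Each 0.01 ml reaction used a 1:10 enzyme:substrate ratio in 50 mM HEPES pH 7.5 with CaCl2 and NaCl and ran 7.5, 15 or 30 min. Released DNA was adapter-tagged by PCR and sequenced, and read counts gave abundance. The cleavage Z-score came from log counts against furin-free reactions, lowess-adjusted and scaled by median absolute deviation.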

Chain of furin, P09958 (P09958 whole entry): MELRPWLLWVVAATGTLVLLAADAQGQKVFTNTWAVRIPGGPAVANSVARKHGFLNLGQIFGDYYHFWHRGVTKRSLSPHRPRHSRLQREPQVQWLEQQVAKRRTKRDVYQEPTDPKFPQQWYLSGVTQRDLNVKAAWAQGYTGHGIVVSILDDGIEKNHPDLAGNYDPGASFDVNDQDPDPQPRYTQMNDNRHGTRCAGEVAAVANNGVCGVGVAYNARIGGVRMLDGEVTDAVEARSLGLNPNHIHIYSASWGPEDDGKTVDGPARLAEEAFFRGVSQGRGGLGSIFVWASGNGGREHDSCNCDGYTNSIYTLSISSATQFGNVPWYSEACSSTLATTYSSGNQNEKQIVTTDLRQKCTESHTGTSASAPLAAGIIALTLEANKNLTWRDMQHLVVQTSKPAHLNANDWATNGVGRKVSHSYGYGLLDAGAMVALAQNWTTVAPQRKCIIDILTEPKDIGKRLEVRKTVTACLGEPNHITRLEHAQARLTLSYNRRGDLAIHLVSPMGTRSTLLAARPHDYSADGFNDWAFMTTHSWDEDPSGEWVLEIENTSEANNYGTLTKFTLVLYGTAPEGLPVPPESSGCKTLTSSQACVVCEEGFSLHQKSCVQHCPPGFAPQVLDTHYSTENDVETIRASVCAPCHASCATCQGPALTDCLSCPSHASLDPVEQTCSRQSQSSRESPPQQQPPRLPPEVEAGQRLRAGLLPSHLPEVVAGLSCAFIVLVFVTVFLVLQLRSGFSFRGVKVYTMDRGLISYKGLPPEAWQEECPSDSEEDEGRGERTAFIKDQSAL

Sequence	furin cleavage Z-score (7.5 min)	furin cleavage Z-score (15 min)	furin cleavage Z-score (30 min)
CAPKGPVIQMAGNASASA [HC707]	-0.0909 (inactive)	0.949 (inactive)	0.762 (inactive)
CAVVNCSMSYAGNASASA [HC2041]	0.601 (inactive)	1.6	-0.0752 (inactive)
CATAARRLRDAGNASASA [FS-382]	1.54	3.67 (active)	3.74 (active)
CATARRHGRDAGNASASA [FS-878]	6.42 (active)	7.12 (active)	6.27 (active)
CAAPGRDGRDAGNASASA [FS-397]	-0.000356 (inactive)	-1.26 (inactive)	-0.555 (inactive)
CAGRTGRGKPAGNASASA [HC905]	-1.05 (inactive)	-0.843 (inactive)	-1.55 (inactive)
CARKKRIKRRAGNASASA [FS-2266]	13.1 (active)	14.5 (active)	11.5 (active)
CADISRIKRGAGNASASA [FS-756]	2.64	4.17 (active)	2.27
CARKKRLENRAGNASASA [FS-2214]	1.32	0.582 (inactive)	0.84 (inactive)
CADSSRIKRRAGNASASA [FS-1449]	8.08 (active)	10.6 (active)	8.94 (active)
CAHKSRKERRAGNASASA [FS-536]	1.88	4.97 (active)	3.69 (active)
CAWVCCSMSYAGNASASA [HC1988]	0.172 (inactive)	0.44 (inactive)	1.05
CARPLRGVSGAGNASASA [FS-3018]	-0.934 (inactive)	-0.697 (inactive)	-0.66 (inactive)
CAEAALENLVAGNASASA [HC533]	-0.446 (inactive)	-0.46 (inactive)	-1.1 (inactive)
CARLKRTNGNAGNASASA [FS-1963]	0.424 (inactive)	2.26	1.1
CARLKKIKDDAGNASASA [FS-1740]	-0.946 (inactive)	-0.774 (inactive)	-1.39 (inactive)
CARLKRAVSEAGNASASA [FS-2704]	8.88 (active)	10.6 (active)	7.25 (active)
CARLKRVVPDAGNASASA [FS-2221]	3.21	5.12 (active)	6 (active)
CARLDRHVFIAGNASASA [FS-2042]	-0.675 (inactive)	-1.39 (inactive)	-0.0693 (inactive)
CARLKRAVWIAGNASASA [FS-2989]	5.97 (active)	7.83 (active)	8.13 (active)
CARLKRIVFDAGNASASA [FS-2570]	0.11 (inactive)	0.63 (inactive)	1.98
CARLKRHPEEAGNASASA [FS-2276]	1.2	3.98 (active)	3.45
CARLKRRQEEAGNASASA [FS-2709]	-0.805 (inactive)	0.691 (inactive)	1.04

Sequence	furin cleavage Z-score (7.5 min)	furin cleavage Z-score (15 min)	furin cleavage Z-score (30 min)
CAEVVTSSWVAGNASASA [HC2217]	0.949 (inactive)	3.4	-0.0256 (inactive)
CANTPCSGSWAGNASASA [HC1841]	-0.658 (inactive)	-0.9 (inactive)	-0.678 (inactive)
CAMEECSQGLAGNASASA [HC1756]	0.411 (inactive)	1.43	1.65
CATTPCSGCWAGNASASA [HC1920]	-0.899 (inactive)	-0.942 (inactive)	-0.88 (inactive)
CAVVCLSMSYAGNASASA [HC84]	0.288 (inactive)	-0.622 (inactive)	-0.642 (inactive)
CASFLVFFCFAGNASASA [HC544]	-1.06 (inactive)	-0.337 (inactive)	-0.101 (inactive)
CAGTHGLVSFAGNASASA [HC541]	1.37	0.474 (inactive)	1.36
CARLKRQPCAAGNASASA [FS-3227]	0.299 (inactive)	-0.962 (inactive)	-0.478 (inactive)
CARLKRALDFAGNASASA [FS-2219]	6.13 (active)	7.48 (active)	7.29 (active)
CARLKRQVTEAGNASASA [FS-2992]	11.3 (active)	12 (active)	11.2 (active)
CARLKRVEDQAGNASASA [FS-1907]	-1.61 (inactive)	0.449 (inactive)	-0.817 (inactive)
CAVLATATPPAGNASASA [HC833]	-0.698 (inactive)	-1.92 (inactive)	-0.599 (inactive)
CARSVRFISNAGNASASA [FS-2821]	-2.17 (inactive)	-0.565 (inactive)	1.32
CARDARSVRDAGNASASA [FS-2328]	2.71	4.77 (active)	5.93 (active)
CAREDRAVRDAGNASASA [FS-2413]	-1.11 (inactive)	0.317 (inactive)	-0.31 (inactive)
CARSVRSTRDAGNASASA [FS-1075]	9.44 (active)	11 (active)	9.05 (active)
CARDARMSDAAGNASASA [FS-2204]	-1.21 (inactive)	0.407 (inactive)	0.769 (inactive)
CAQMHRKFRSAGNASASA [FS-703]	6.07 (active)	8.69 (active)	6.07 (active)
CACHLRRFRSAGNASASA [FS-581]	-0.297 (inactive)	-0.28 (inactive)	0.354 (inactive)
CARGGRDAVIAGNASASA [HC594]	0.336 (inactive)	0.26 (inactive)	0.331 (inactive)
CATNHRIFRSAGNASASA [FS-384]	1.71	2.99	5.79 (active)
CARGGRIFRSAGNASASA [FS-1397]	7.37 (active)	8.25 (active)	7.16 (active)
CAFLWRSFRSAGNASASA [FS-327]	-0.934 (inactive)	-0.656 (inactive)	-0.629 (inactive)
